Source: PubChem BioAssay AID585 (National Center for Advancing Translational Sciences (NCATS), 2007)
In all, about 71,000 compounds went through this assay and about 1,300 (1.8%) were called active. The entries come from a sample that favours actives as a whole. Unmarked numbers belong to inactive results. Calls follow the shape of the full dose curve.

These compounds were tested against Beta-lactamase (Escherichia coli (strain K12)) (UniProt P00811) (assay: Promiscuous and Specific Inhibitors of AmpC Beta-Lactamase (assay without detergent)). Conditions: AmpC nitrocefin hydrolysis, absorbance 480 nm, no detergent; series mostly up to 28.7 µM; activity change, negative = inhibition: at the top concentration.
Protocol: NIH Molecular Libraries Screening Centers Network [MLSCN]
NIH Chemical Genomics Center [NCGC]
PI Name: Shoichet, Brian K.
This aggregation profiling approach exploits the sensitivity of aggregate formation to detergent. Inhibition of b-lactamase is measured in the presence and absence of 0.01% Triton X-100. See Pubchem assay "Promiscuous and Specific Inhibitors of AmpC Beta-Lactamase (assay with detergent)" for related screen. Compounds that inhibit only in the absence of detergent are considered likely promiscuous aggregators.
A screen of 1,030 compounds was performed in Brian Shoichet's lab in 96-well format. AmpC activity was measured by following the absorbance at 480 nm. Nitrocefin is a chromogenic substrate: while nitrocefin is yellow (lmax 390 nm), the product of its hydrolysis is red (lmax 486 nm, 17,000 M-1). AmpC beta lactamase was provided by Brian Shoichet and Brian Feng, UCSF.
NCGC Assay Protocol Summary:
20 mM phosphate buffer, pH 7.0
Triton X-100: No Detergent screen: 0.0001%, Detergent screen: 0.01%.
Buffer in columns 3 and 4 as negative control (no enzyme).
5.3 nM AmpC in columns 1, 2, 5-48. Titration of UCSF compound 9 control (from 10 mM, then 1:2) pin-transferred to column 2. Column 1 is neutral (100% activity).
Six uL of reagents were dispensed to 1536-well Greiner black clear bottom plates. Compounds and controls (23 nL) were transferred via Kalypsys PinTool. The plates were incubated for 15 min at room temperature, and then 2 uL of 800 uM solution of nitrocefin was added to start the reaction. The plates were immediately transferred to and read every 20 seconds for 4 min on ViewLux (Perkin-Elmer) High-throughput CCD imager using 480 nm absorbance protocol. During dispense, reagent bottles were kept submerged into 4 deg C water bath.
Keywords: NIH Roadmap, MLSCN, MLI, MLSMR, qHTS, NCGC, AmpC Beta-Lactamase, Aggregation.
For activity change, negative = inhibition in this document: % of control where 0% means no effect.
Potency is read from the fitted curve at half-maximal effect.

Sequence of Beta-lactamase (Escherichia coli (strain K12)) (P00811 whole entry, looked up): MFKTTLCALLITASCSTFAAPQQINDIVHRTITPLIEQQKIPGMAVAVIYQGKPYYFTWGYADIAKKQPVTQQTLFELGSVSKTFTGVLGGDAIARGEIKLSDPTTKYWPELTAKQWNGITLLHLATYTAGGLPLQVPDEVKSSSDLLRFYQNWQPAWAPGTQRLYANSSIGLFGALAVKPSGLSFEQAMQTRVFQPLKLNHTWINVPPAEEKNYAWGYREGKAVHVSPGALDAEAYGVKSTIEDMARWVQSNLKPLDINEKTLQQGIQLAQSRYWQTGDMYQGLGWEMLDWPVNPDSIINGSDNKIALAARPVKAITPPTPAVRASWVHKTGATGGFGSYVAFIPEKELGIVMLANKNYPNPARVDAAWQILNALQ

SMILES | activity change, negative = inhibition [%] | Potency
N#CC(=C1SC=CS1)c1nc(-c2ccccc2)cs1 | – | 15.8 µM [single pt active] (active)
CCOc1ccc(CN(Cc2ccco2)C(c2cccs2)c2nnnn2C(C)(C)C)cc1 (stereo not drawn) | 25.1 | –
CCc1nnc(NC(=O)CSc2nnc(Cc3ccccc3)n2-c2ccc(OC)cc2)s1 | 49 | –
Cc1ccc(-c2nc(CS(=O)CC(=O)N3CCN(c4ncccn4)CC3)c(C)o2)cc1 (stereo not drawn) | 95.4 | –
O=C(Oc1cccnc1)c1cc2ccccc2oc1=O | – | 12.6 µM (active)
COc1ccc(-c2nc(CS(=O)CC(=O)N3CCc4ccccc4C3)c(C)o2)cc1 (stereo not drawn) | 91.4 | –
O=C(CN1C(=O)C2C3C=CC(C3)C2C1=O)NCCc1ccccc1Cl (stereo not drawn) | 1.2 | –
CCOc1ccc(-n2c(SC(C)C(=O)OC)nc3c(c2=O)SCC3)cc1 (stereo not drawn) | 47.2 | –
Cc1ccc(NC(=O)C2CCCN(S(=O)(=O)c3c(C)noc3C)C2)c(C)c1 (stereo not drawn) | 37.8 | –
Nc1c(C(=O)NCc2ccccc2)nnn1Cc1cccc(Cl)c1 | -19.5 | –
COc1ccc(CCN(C)CCN2C(=O)c3ccccc3C2=O)cc1OC | 9.6 | –
Cc1nc(C)c(C(=O)Nc2cccc(C)c2C)o1 | – | 3.98 µM [single pt active] (active)
CC1(C)C(=O)Nc2ccccc2N1C(=O)COC(=O)Cn1cnc2ccccc2c1=O | 14.3 | –
O=C(CCCn1c(=O)[nH]c2cc(Cl)ccc2c1=O)NCCN1CCN(c2ccccc2)CC1 | 92.9 | –
CCOC(=O)c1ccc(-n2c(C)nc3c(cnn3-c3ccccc3C)c2=O)cc1 | 49.2 | –
CCOc1ccc(S(=O)(=O)n2ccnc2)c2ccccc12 | – | 3.98 µM [single pt active] (active)
CN(c1ccccc1)c1ccc(/C=c2\s/c(=C(/C#N)C(=O)C(C)(C)C)n(Cc3ccco3)c2=O)cc1 | – | 10 µM (active)
CCOC(=O)N1CCN(C(=O)c2cc3c(-c4ccc(Cl)cc4)nn(C)c3s2)CC1 | – | 2.51 µM [single pt active] (active)
Cc1ccc(NC(=O)CS(=O)CC(=O)N(c2ccccc2)C(C)C(=O)NC2CCCC2)cc1 (stereo not drawn) | 76.9 | –
CNC(=O)Nc1cc(C(C)(C)C)no1 | 0.5 | –
O=C(NC1CCCCC1)n1c(=O)oc2cc(S(=O)(=O)N3CCCCC3)ccc21 | -14.2 | –

SMILES | activity change, negative = inhibition [%] | Potency
CC(=O)c1c(O)c(C)c(O)c(Cc2c(O)c3c(c(C(=O)/C=C\c4ccccc4)c2O)OC(C)(C)C=C3)c1O | – | 12.6 µM (active)
O=C(Nc1nncs1)c1ccccc1NS(=O)(=O)c1cccs1 | -10.1 | –
C=CC(=C)CCC=C(C)C | -13.4 | –
O=C(C1=C(O)C(=O)N(c2ncccn2)C1c1cccs1)c1ccco1 (stereo not drawn) | -10.9 | –
COc1ccc2oc(C)c(NC(C)=O)c2c1 | -8.6 | –
CC(Sc1sc(=S)sc1SC(C)C(=O)O)C(=O)O (stereo not drawn) | 0.8 | –
COC(=O)c1sc(NC(=O)c2ccc(OC)cc2OC)nc1C | 16.1 | –
CN1CCN(CCCNC(=O)c2cc3c(=O)oc4ccccc4c3s2)CC1 | 13.6 | –
O=C(NCc1ccco1)c1nc2ncccn2n1 | -4.1 | –
COc1ccc(C(=O)Nc2nncs2)c(OC)c1 | – | 3.98 µM [single pt active] (active)
Cc1noc(C)c1C(=O)NC(C)c1ccc2c(c1)OCO2 (stereo not drawn) | -5.3 | –
CCOC(=O)N1CCN(C(=O)c2cc3c(ccc4ccccc43)oc2=O)CC1 | 42.4 | –
Cc1nc(N2CCN(c3ncccn3)CC2)c2oc3ccccc3c2n1 | 56.3 | –
C=CCNC(=O)C1CC=CCC1C(=O)O (stereo not drawn) | -5.7 | –
O=C(COC(=O)c1ccccc1C(=O)c1ccccc1)c1ccco1 | 4.4 | –
CC1(C)CC(CCC(=O)Nc2ccccc2Cl)C(=O)O1 (stereo not drawn) | -5.9 | –
CC(C)(O)C#Cc1ccc(C(=O)N2CCC(C(N)=O)(N3CCCCC3)CC2)cc1 | -9.6 | –
COc1ccc(C(CNC(=O)c2cccnc2SC)N2CCOCC2)cc1 (stereo not drawn) | 6.6 | –
CCc1nnc(NC(=O)CSc2nnc(COc3ccc(C#N)cc3)n2-c2ccccc2)s1 | 49 | –
c1ccc(-c2cn3cccnc3n2)cc1 | -2.6 | –
Cc1ccccc1CSc1nnc(Cn2c(=O)sc3ccccc32)n1C | 32.6 | –

SMILES | activity change, negative = inhibition [%] | Potency
O=C1CN(C(=O)COC(=O)C2CC(=O)N(Cc3ccco3)C2)c2ccccc2N1 (stereo not drawn) | 6 | –
COc1cccc(-c2nn(C)c3sc(C(=O)N4CCN(c5ccccc5)CC4)cc23)c1 | 68.5 | –
O=C(NCc1ccco1)c1cc(-c2cccnc2)nc2ccc(Cl)cc12 | 110 | –
COc1ccc(CCNC(=O)C2CCCN(Cc3nc(-c4cccc(Cl)c4)oc3C)C2)cc1OC (stereo not drawn) | 162 | –
CC1=C(C(=O)OCc2ccccc2)C(c2ccco2)n2ncnc2N1 (stereo not drawn) | – | 3.98 µM [single pt active] (active)
Cc1ccc(C)c(N2CCN(C(=O)CCCCn3c(=O)[nH]c4ccccc4c3=O)CC2)c1 | 69.6 | –
C=CCSc1nnc(Cn2c(=O)sc3ccccc32)n1C | – | 3.98 µM [single pt active] (active)
Cc1cc(N2C(=O)C(=O)/C(=C(/O)c3ccc(Cl)cc3)C2c2cccc(Br)c2)no1 (stereo not drawn) | -9 | –
CCn1cc(C(=O)NC2CCCCCC2)c(=O)c2cc(S(=O)(=O)N3CCCCC3)ccc21 | – | 3.98 µM [single pt active] (active)
COc1ccccc1NC(=O)C1=C(C)Nc2ncnn2C1c1ccc(C)o1 (stereo not drawn) | 2.7 | –
CCOC(=O)N1CCC(Nc2c(NCCN3CCN(c4cccc(Cl)c4)CC3)c(=O)c2=O)CC1 | – | 3.98 µM [single pt active] (active)
COc1ccc(C)cc1S(=O)(=O)NC1CCCCC1 | 23.8 | –
Cc1cccc(CSc2nnc(Cn3c(=O)sc4ccccc43)n2C)c1 | 38.5 | –
O=C(CCC(=O)OCC(F)(F)C(F)F)NCc1ccccc1 | 7.3 | –
O=C(NCc1ccco1)C1CCCN(S(=O)(=O)c2cnc[nH]2)C1 (stereo not drawn) | – | 3.98 µM [single pt active] (active)
CCn1c(=N)c(S(=O)(=O)c2ccc(F)cc2)cc2c(=O)n3ccccc3nc21 | 35.4 | –
Cc1oc2nc(SCC(=O)NCc3cccnc3)nc(N)c2c1C | -1.9 | –
Cc1ccc(OCC(=O)Nc2ccc(-c3nnc(-c4ccco4)o3)cc2)cc1 | 12.3 | –
COc1ccc(-c2nc(CS(=O)CC(=O)N3CCC4(CC3)OCCO4)c(C)o2)cc1 (stereo not drawn) | 41.7 | –
COc1ccc2c(c1)OC(O)(C(F)(F)C(F)F)CC2=O (stereo not drawn) | -0.7 | –
Clc1ccc(C2CC(c3cccs3)n3ncnc3N2)cc1Cl (stereo not drawn) | 96.9 | –
